Whole data set: some 4,100 sequences, median “relative CpG methylation activity (normalised to average over all NNNCGNNN flanks)” near 0.87, cut for the highest 2% near 2.4. For the sample, the highest values were picked, then their nearest neighbours and some sequences at random.
target: DNMT3A catalytic domain (mouse) (UniProt O88508); assay: relative CpG methylation activity (normalised to average over all NNNCGNNN flanks) (relative (1 = mean)); higher = more methylation of the central CpG; details: system: in vitro, murine catalytic domain; CpG state: hemimethylated substrate pool; residues: 608-908
Description: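 Deep enzymology: a pool of dsDNA substrates with a central CpG flanked by 10 random nucleotides on each side was methylated by the murine DNMT3A or DNMT3B catalytic domain (0.8 mM SAM, 37 °C, 60 min). Methylation was then read out by hairpin ligation, bisulfite conversion and NGS. Values are the average methylation of each NNNCGNNN context (±3 flanks; the outer flanks are random and averaged over), normalised to the overall mean, so 1 = average activity.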

Sequence | relative CpG methylation activity
TTCCGTCC | 2.26
CTCCGATC | 2.41
CATCGGAG | 0.238
TGCCGTCT | 1.28
ACTCGTAG | 0.496
GTACGACC | 2.03
TTACGCAA | 2.55
TTACGCAC | 2.32
GTACGCCA | 2.14
ACCCGCCG | 1.76
CCGCGGAA | 0.965
TCTCGAGG | 0.357
ATACGTCA | 2.47
GTACGTCA | 2.5
GGCCGAGG | 0.41
TTACGCGA | 1.73
CTACGCCT | 2.79
CATCGGGA | 0.259
GTACGCCC | 2.39
ATACGCCA | 2.6
AGACGCTC | 1.49
CTACGCCC | 2.62
GGACGCCC | 1.88
GTACGTCG | 1.85
TAGCGGGT | 0.231
GACCGCTC | 1.78

Sequence | relative CpG methylation activity
CAACGCTC | 1.36
GAGCGCTG | 0.969
CTACGGTC | 1.92
ATACGCAT | 1.79
TTCCGCAT | 1.78
CGGCGTAC | 0.625
TTCCGCTC | 2.73
TCTCGACG | 0.648
ATCCGCGA | 1.03
CGTCGAGC | 1.06
CTACGTCA | 2.51
ATACGCTT | 2.67
CCACGTCA | 1.71
TTCCGCCC | 2.77
AGACGGTC | 1.15
GCACGATT | 1.02
TGACGACG | 0.449
CCTCGCCA | 1.67
GATCGAGC | 0.679
TCACGTCC | 1.98
TCTCGCTG | 1.57
GTTCGCTG | 1.46
CTCCGCTT | 2.3
GGCCGCTT | 1.75
CGCCGCCT | 1.48
AGACGTAT | 0.427

Sequence | relative CpG methylation activity
CTTCGCTT | 1.78
ACCCGGTC | 1.19
TGACGCTT | 1.05
TACCGTTT | 0.414
CTACGCAC | 2.15
GTGCGCCT | 2.43
ATCCGGAT | 1.34
TTGCGTCT | 1.67
GCGCGAGA | 0.455
ATCCGTCC | 2.61
CTACGCCA | 2.74
TTACGCCG | 2.29
TTGCGTAT | 1.47
TTCCGCTT | 2.48
TAGCGCTG | 0.34
CGACGTTG | 0.323
CCACGACG | 1.18
CCCCGATA | 1.02
GCACGGGA | 1.04
CAGCGCTC | 1.08
AGCCGGGA | 0.357
ATCCGCGT | 1.34
CCCCGCGC | 1.17
GATCGCCA | 0.923
GCTCGCCT | 2.09
GGACGATA | 0.784

Sequence | relative CpG methylation activity
AAACGGTC | 0.701
AGGCGCAG | 0.331
TATCGTTG | 0.26
TCCCGTAT | 0.643
GGCCGGGC | 0.75
TTTCGCTC | 2.02
CTCCGTCG | 1.92
CTGCGCAG | 0.583
CCACGCCA | 1.91
AACCGACT | 0.927
TGTCGGAA | 0.614
GTGCGCCA | 2.05
GTACGCTC | 2.72
GAACGCCC | 1.6
CCTCGCAA | 1.31
ACCCGCCT | 2.44
AAGCGCAT | 0.582
ACCCGACG | 1.17
ATCCGCCC | 2.96
ACCCGGTG | 0.688
AAACGTAA | 0.891
TAACGGCG | 0.782
CCTCGCCC | 2.6
ACGCGCCG | 1.59
ATACGACG | 1.73
TTACGCTA | 1.94

Sequence | relative CpG methylation activity
GTTCGGTT | 0.726
CTACGCTA | 2.5
GCCCGAAA | 1.39
GTCCGCCA | 1.87
GCCCGGGT | 0.974
ACTCGGAT | 0.799
CGACGCGT | 0.316
AGACGTCA | 1.03
TCACGCTC | 2.5
GGACGGGC | 0.536
TTACGTAA | 2.54
TTACGCAT | 2.29
ATGCGCCC | 2.44
ATCCGCCT | 2.5
TAACGCTT | 1.53
GTGCGCCG | 1.79
GCCCGCCC | 2.25
CGACGTCG | 1.28
CTGCGTCC | 2.14
AGACGCCC | 1.43
CGCCGCCA | 1.25
GTGCGCTC | 2.03
CTACGATG | 1.2
CTGCGCCG | 1.93
ATACGCTC | 2.73
TCTCGCCT | 1.73

Sequence | relative CpG methylation activity
CAACGTCC | 1.67
TCACGCTG | 1.32
GGACGTTG | 0.114
GGACGGGT | 0.4
TGACGTCG | 1.02
GAACGTCG | 1.25
TTACGTCA | 2.5
CTGCGCCT | 1.81
GAGCGTAG | 0.34
ACACGCCT | 2.44
TCCCGCCC | 1.99
GTACGCTT | 2.66
TTGCGCCT | 2.1
CTACGCAT | 1.97
TTGCGCCC | 2.61
CCACGTCC | 1.94
ACACGCTA | 1.76
ATTCGCTC | 1.94
CTACGAGA | 1.72
TCACGTCA | 2.03
CTTCGCAA | 1.52
CGCCGGTA | 0.746
ATACGTCG | 2.26
GACCGGCA | 0.909
CTACGCTT | 2.38
TTACGCTC | 2.74

Sequence | relative CpG methylation activity
GTCCGTTG | 1.25
GGCCGTGC | 0.353
GCGCGGGG | 0.217
CGGCGTTT | 0.165
GTACGTCT | 2.06
TTCCGCTA | 2.3
ATCCGCCG | 2.1
CGACGATT | 0.644
ATACGCTA | 2.15
CACCGCCA | 1.32
GGCCGCCG | 1.34
GGTCGCTG | 0.804
TTACGCGG | 0.654
AACCGCCC | 1.78
TTCCGCCG | 2.55
CTACGTGG | 0.594
TTCCGCCT | 2.6
CTACGCCG | 2.5
AGACGAGA | 0.731
CTACGTAA | 2.4

Source: the supplement of paper PMC7335073
